Measurements: the supplement of paper PMC13380429

Test system: Vero E6 infected with SARS-CoV-2
Test: inhibition of SARS-CoV-2 cytopathic effect; higher = more antiviral protection, active = above 15
Conditions: 48 h

Measured: inhibition of SARS-CoV-2 cytopathic effect

CC(C)C[C@H](CN)CC(=O)O
inactive: 1 nM -2.46% | 8.33 nM -1.59% | 100 nM -0.55% | 833.33 nM -0.08% | 10000 nM 0.02%

Cc1cc(CCC[C@H](CC(=O)NO)C(=O)N[C@H](C(=O)N[C@H](C)c2ccccc2)C(C)(C)C)ccc1-c1ccccc1
inactive: 1 nM -1.73% | 8.33 nM -2.08% | 100 nM -3.51% | 833.33 nM -2.76% | 10000 nM -13%

C[C@@H]1CC[C@@]2(OC1)O[C@H]1C[C@H]3[C@@H]4CC=C5C[C@@H](O[C@@H]6O[C@H](CO)[C@@H](O[C@@H]7O[C@@H](C)[C@H](O)[C@@H](O)[C@H]7O)[C@H](O)[C@H]6O[C@@H]6O[C@@H](C)[C@H](O)[C@@H](O)[C@H]6O)CC[C@]5(C)[C@H]4CC[C@]3(C)[C@H]1[C@@H]2C [dioscin]
inactive: 1 nM -2.63% | 8.33 nM 0.88% | 100 nM -2.63% | 833.33 nM 0.22% | 10000 nM -12.2%

CNCC(O)c1ccc(OC(=O)C(C)(C)C)c(OC(=O)C(C)(C)C)c1 (stereo not given) [dipivefrine]
inactive: 1 nM 0.87% | 8.33 nM 3.76% | 100 nM 1.77% | 833.33 nM 1.42% | 10000 nM 0.56%

O[C@H]1[C@H](O)[C@@H](O)[C@H](O)[C@@H](O)[C@H]1O [inositol]
inactive: 1 nM -0.68% | 8.33 nM 0.73% | 100 nM -1.55% | 833.33 nM 1.69% | 10000 nM 2.84%

CCCCCCCCCCCCCCCCCCCCCCO [docosanol]
inactive: 1 nM -8.94% | 8.33 nM -7.8% | 100 nM -10.4% | 833.33 nM -7.91% | 10000 nM -4.03%
